# Values without a mark were called inactive. For some of these results: Measured potencies and affinities stand elsewhere. Active and inactive are the calls of the source. Unless noted, no rule for the calls is given here.
# Columns and labels:
# [1] = antimalarial activity against Dd2 strain (AID 2302;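 active = growth inhibition above 50% at the single 2 µM test dose, taken to imply half-maximal potency below 2 µM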;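 also: 0% = DMSO untreated growth and 100% = chloroquine plus artemisinin killed control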); conditions: P. falciparum Dd2 in RBCs, LDH growth readout, 72 h; at 2 µM; active compounds read high
# [2] = HepG2 cytotoxicity, primary screen, cytotoxicity control for P. falciparum antimalarial project, cell-based, ATP luminescence (AID 2303;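 active = inhibition above 50%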;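 also: 0% = DMSO wells and 100% = digitonin-killed cells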); conditions: HepG2 viability, 24-48 h, at 10 µM, active compounds read high
# [3] = molecular target: L-lactate dehydrogenase (Plasmodium falciparum (isolate CDC / Honduras)) (UniProt Q27743); experiment: PfLDH activity inhibition – cell lysate, 3D7 strain, counter-screen for P. falciparum growth inhibition project (AID 2304);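 also: 0% = vehicle and 100% = reference inhibitor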; conditions: P. falciparum 3D7 crude extract, LDH APAD/NBT absorbance; at 2 µM; active compounds read high
# [4] = inhibition of 3D7 malaria parasite growth – strain 3D7 (AID 2306);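 also: 0% = DMSO wells and 100% = chloroquine plus artemisinin control wells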; conditions: P. falciparum 3D7 erythrocytic growth, LDH absorbance, 72 h; at 2 µM; active compounds read high
# [5] = molecular target: Calcium-dependent protein kinase 1 (Plasmodium falciparum (isolate 3D7)) (UniProt P62344); experiment: PfCDPK1 kinase inhibitors, biochemical, TCAMS library (AID 1159585; cut-off not given, nearly all actives have IC50 up to about 0.98 µM;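 also: inhibitors leave more ATP so luminescence rises with inhibition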); conditions: recombinant PfCDPK1, Kinase-Glo ATP depletion luminescence
# [6] = molecular target: Plasmodium falciparum protein kinase 6 (PK6, PF3D7_1337100) (UniProt Q8IDW1); experiment: PfPK6 kinase inhibitors, biochemical, TCAMS library (AID 1159586); conditions: recombinant PfPK6, Kinase-Glo ATP depletion luminescence
# [7] = molecular target: Protein kinase 7 (PK7), Plasmodium falciparum 3D7 (PF3D7_0213400) (UniProt Q7YTF7); experiment: inhibition of Plasmodium PK7 catalytic activity – biochemical, TCAMS antimalarial set, Kinase-Glo luminescence (AID 1159587); conditions: recombinant PfPK7, Kinase-Glo ATP depletion luminescence
# [8] = molecular target: Calcium-dependent protein kinase 4 (Plasmodium falciparum (isolate 3D7)) (UniProt Q8IBS5); experiment: PfCDPK4 kinase inhibitors, biochemical, TCAMS library (AID 1159588; cut-off not given, nearly all actives have IC50 up to about 0.91 µM); conditions: recombinant PfCDPK4, Kinase-Glo ATP depletion luminescence
# Sequence of Calcium-dependent protein kinase 4 (Plasmodium falciparum (isolate 3D7)) (Q8IBS5 whole entry, looked up): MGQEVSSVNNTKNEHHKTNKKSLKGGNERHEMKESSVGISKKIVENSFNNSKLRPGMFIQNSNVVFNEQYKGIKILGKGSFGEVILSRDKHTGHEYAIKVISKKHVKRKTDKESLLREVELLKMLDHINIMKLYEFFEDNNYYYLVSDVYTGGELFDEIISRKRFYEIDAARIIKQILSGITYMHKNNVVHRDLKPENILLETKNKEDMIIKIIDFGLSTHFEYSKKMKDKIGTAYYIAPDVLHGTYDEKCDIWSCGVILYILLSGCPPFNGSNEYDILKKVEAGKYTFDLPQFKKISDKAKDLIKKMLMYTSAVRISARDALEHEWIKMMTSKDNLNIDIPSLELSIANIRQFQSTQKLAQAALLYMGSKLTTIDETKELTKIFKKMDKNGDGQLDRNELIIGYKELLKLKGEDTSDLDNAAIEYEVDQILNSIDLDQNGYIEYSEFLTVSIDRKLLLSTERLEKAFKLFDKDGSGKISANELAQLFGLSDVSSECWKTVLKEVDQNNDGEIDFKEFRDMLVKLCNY
# Sequence of Calcium-dependent protein kinase 1 (Plasmodium falciparum (isolate 3D7)) (P62344 whole entry, looked up): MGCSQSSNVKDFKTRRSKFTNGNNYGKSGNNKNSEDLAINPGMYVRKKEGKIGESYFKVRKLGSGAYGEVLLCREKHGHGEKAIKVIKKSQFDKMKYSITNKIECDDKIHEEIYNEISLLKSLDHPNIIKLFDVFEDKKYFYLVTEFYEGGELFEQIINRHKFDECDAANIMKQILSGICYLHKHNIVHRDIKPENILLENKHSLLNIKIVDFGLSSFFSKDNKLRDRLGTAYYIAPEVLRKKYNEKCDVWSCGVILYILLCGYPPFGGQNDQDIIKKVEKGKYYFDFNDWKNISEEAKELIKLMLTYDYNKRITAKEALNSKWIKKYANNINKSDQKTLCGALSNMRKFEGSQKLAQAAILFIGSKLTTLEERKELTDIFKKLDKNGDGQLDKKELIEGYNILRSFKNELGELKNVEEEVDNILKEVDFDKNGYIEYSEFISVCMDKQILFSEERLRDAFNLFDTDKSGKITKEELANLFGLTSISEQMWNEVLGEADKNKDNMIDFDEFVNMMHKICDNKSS
# Sequence of L-lactate dehydrogenase (Plasmodium falciparum (isolate CDC / Honduras)) (Q27743 whole entry, looked up): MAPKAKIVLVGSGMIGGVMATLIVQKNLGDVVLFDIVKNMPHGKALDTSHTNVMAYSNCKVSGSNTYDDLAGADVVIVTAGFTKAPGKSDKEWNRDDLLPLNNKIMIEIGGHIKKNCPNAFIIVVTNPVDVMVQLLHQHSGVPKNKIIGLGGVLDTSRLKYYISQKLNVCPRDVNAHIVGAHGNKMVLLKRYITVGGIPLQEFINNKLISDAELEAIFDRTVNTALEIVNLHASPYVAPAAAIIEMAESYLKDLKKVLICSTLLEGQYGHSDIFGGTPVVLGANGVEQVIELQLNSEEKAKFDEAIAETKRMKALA
# Sequence of Protein kinase 7 (PK7), Plasmodium falciparum 3D7 (PF3D7_0213400) (Q7YTF7 1-343): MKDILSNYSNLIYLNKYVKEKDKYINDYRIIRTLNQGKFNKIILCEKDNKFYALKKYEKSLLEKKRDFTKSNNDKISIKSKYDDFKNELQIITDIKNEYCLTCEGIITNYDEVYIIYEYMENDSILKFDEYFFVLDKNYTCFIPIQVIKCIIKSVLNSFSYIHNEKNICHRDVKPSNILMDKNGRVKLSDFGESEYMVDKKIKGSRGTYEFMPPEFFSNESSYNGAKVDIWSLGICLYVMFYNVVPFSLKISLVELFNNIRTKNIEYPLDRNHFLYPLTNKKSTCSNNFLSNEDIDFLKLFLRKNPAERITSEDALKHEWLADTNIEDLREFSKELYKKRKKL
# Sequence of Plasmodium falciparum protein kinase 6 (PK6, PF3D7_1337100) (Q8IDW1 1-305): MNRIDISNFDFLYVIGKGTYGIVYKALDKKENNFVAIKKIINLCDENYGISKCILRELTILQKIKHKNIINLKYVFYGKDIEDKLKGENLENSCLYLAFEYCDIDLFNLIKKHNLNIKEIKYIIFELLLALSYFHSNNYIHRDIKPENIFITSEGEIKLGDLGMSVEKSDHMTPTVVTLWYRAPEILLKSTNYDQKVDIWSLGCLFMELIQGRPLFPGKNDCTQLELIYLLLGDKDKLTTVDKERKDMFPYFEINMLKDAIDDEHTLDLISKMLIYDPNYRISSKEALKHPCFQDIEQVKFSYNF
Compound,growth inhibition [1],inhibition [2],inhibition [3] [%],growth inhibition [4],outcome [5],outcome [6],outcome [7],outcome [8]
COc1cccc(NC(=O)NC2CCN(CCCCCNC(=O)/C=C/c3ccc(Cl)c(Cl)c3)CC2)c1,8%,14%,-1,102% (active),inactive,inactive,inactive,inactive
Cc1ccc(Nc2ccnc(Nc3ccc(C)c(F)c3)n2)cc1O,27%,4%,-4,100% (active),inactive,inactive,inactive,inactive
CC1(C)CN(CCC2CCC(NC(=O)/C=C/c3ccc(F)cc3F)CC2)Cc2ccc(C#N)cc21 (stereo not given),77% (active),39%,-6,88% (active),inactive,inactive,inactive,inactive
N#CC(c1cccc(Cl)c1)c1ccc2c(C(F)(F)F)cc(C(F)(F)F)nc2n1 (stereo not given),97% (active),52% (active),4,96% (active),inactive,inactive,inactive,inactive
FC(F)(F)c1ccc2nc(-c3ccc(-c4cccc(CNCCc5ccncc5)c4)s3)[nH]c2c1,95% (active),20%,-6,100% (active),inactive,inactive,inactive,inactive
O=C(NCC1CCN(Cc2ccsc2)C1)c1cc(-c2cccc(C(F)(F)F)c2)cs1 (stereo not given),15%,37%,-2,98% (active),inactive,inactive,inactive,inactive
COC(=O)C(Cc1ccccc1)C(CSCc1ccc(OC)cc1)C(=O)N[C@@H](C(=O)OC(C)(C)C)c1ccc(C(C)(C)C)cc1 (stereo not given in full),44%,-1%,2,93% (active),inactive,inactive,inactive,inactive
Cc1cc2nc(-c3ccc(/C=C/C(=O)NCCCc4ccccc4)cc3)[nH]c2cc1C,13%,15%,-4,96% (active),inactive,inactive,inactive,inactive
CN(C)C(CNC(=O)c1cc(-c2ccncc2)c(-c2cc3ccccc3[nH]2)o1)c1ccccc1 (stereo not given),62% (active),3%,-2,96% (active),inactive,inactive,inactive,inactive
COc1ccc(Nc2ncc3c(-c4cccc(NC(=O)Cc5cccnc5)c4)c[nH]c3n2)cc1OC,85% (active),27%,1,98% (active),inactive,inactive,inactive,inactive
CCCOc1ccc(-c2nonc2NC(=O)c2cccc(OC)c2)cc1OCCC,100% (active),18%,0,94% (active),inactive,inactive,inactive,inactive
O=C(NCCc1ccccc1)N(Cc1ccc(-c2cccc(CN3CCNCC3)c2)cc1)C1CCN(Cc2ccccc2)CC1,29%,27%,-1,90% (active),inactive,inactive,inactive,inactive
CCC(C)(C)c1ccc(N2C(N)=NC(N)=NC2(C)C)cc1,4%,40%,-1,91% (active),inactive,inactive,inactive,inactive
COc1ccc2nccc([C@@H](O)CN3CCC(NCc4cc5c(Cl)cc(Cl)cc5[nH]4)CC3)c2c1,86% (active),93% (active),4,101% (active),inactive,inactive,inactive,inactive
COc1cccc(OC2CCN(C(=O)c3cc(C(C)(C)C)nn3Cc3ccccc3)CC2)c1,98% (active),3%,3,102% (active),inactive,inactive,inactive,inactive
CCOC(=O)c1ccc(-c2c(C(F)(F)F)noc2-c2cc(CC)c(OC)cc2O)o1,95% (active),-7%,1,100% (active),inactive,inactive,inactive,inactive
COc1ccc(CN2CCCC(OC(c3ccc(F)cc3)c3ccc(F)cc3)C2)c(O)c1 (stereo not given),99% (active),16%,0,100% (active),inactive,inactive,inactive,inactive
COc1ccc2nc(C)cc(NN=Cc3ccccc3)c2c1,6%,4%,0,80% (active),inactive,inactive,inactive,inactive
Cn1c(=O)c2cc(C(=O)NCCCN3CCCCCC3)sc2c2ccccc21,99% (active),32%,0,99% (active),inactive,inactive,inactive,inactive
CC(C)Cc1nc(N)nc(N)c1-c1ccc(Cl)cc1,3%,5%,6,96% (active),inactive,inactive,inactive,inactive

# From PubChem BioAssay
